This note sets out measurements from PubChem BioAssay.

Activity calls are given as the source filed them.

The target of one assay is Albumin (Bos taurus) (UniProt P02769). Briefly: compounds binding labelled BSA control protein – biochemical, small-molecule microarray, Alexa647 label, 635/667 nm fluorescence, artefact control for SMM control protein annotation, profiling panel (AID 1118).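 Also: score merges 667 nm emission intensity and signal-to-noise per printed compound spot.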 As to conditions: BSA-A647 binding, fluorescence 635 nm, higher = more signal.
Assay [1] is described as follows: probe aXIP binding to arrayed compounds – biochemical, NeuroSMM set, 635/667 nm fluorescence, primary screen (AID 1119).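 Also: probe is the protein aXip251-270 applied at 1 µg/mL to compound-printed slides; binding of probe to printed compounds measured as 667 nm fluorescence plus signal to noise.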 As to conditions: small-molecule microarray, higher = more signal, called active from +8 up or from −8 down.
Assay [2] in a line: probe aNOTCH3 binding on compound microarray – biochemical, small-molecule microarray, 635/667 nm fluorescence, primary screen (AID 1120).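 Also: probe is a biotin-tagged antibody raised against NOTCH3 rather than NOTCH3 protein; score merges spot fluorescence near 667 nm with spot signal to noise.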 To be noted: higher = more signal.
Assay [3] in a line: probe aNOTCH2 binding on compound microarray – biochemical, small-molecule microarray, 635/667 nm fluorescence, primary screen (AID 1121).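 Also: score merges feature fluorescence read at 667 nm with its signal to noise.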 As to conditions: higher = more signal.
The target in assay [4] is Carbonic anhydrase 2 (Homo sapiens) (UniProt P00918). Briefly: compounds binding carbonic anhydrase 2 – biochemical, small-molecule microarray, Alexa647-labelled CAII, profiling panel (AID 1122). As to conditions: CAII-A647 binding fluorescence, higher = more signal.
A short description of assay [5]: COS7 lysate on small-molecule microarray, probe aHis, 635 nm (AID 1123).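 Also: z-score combines 667nm fluorescence intensity with signal-to-noise per printed compound spot.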 To be noted: COS7 cell lysate, fluorescence, higher = more signal.
Assay [6] is described as follows: probe aLAP1 signal on lysate-treated microarray – cell lysate, small-molecule microarray, COS7 lysate, primary screen (AID 1124).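 Also: lysate comes from COS7 cells expressing LAP1 and is applied at 0.3 µg/mL; score merges spot fluorescence near 667 nm with signal-to-noise over triplicate slides.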 To be noted: probe aLAP1, fluorescence, higher = more signal.
Another assay relates to Sam68 (KHDRBS1). The experiment in a line: compounds binding KHDRBS1 protein – biochemical, small-molecule microarray, 635 nm fluorescence, primary screen (AID 1125).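 Also: score merges 667 nm channel intensity with signal to noise over triplicate slides.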 To be noted: higher = more signal.
Assay [7] relates to Chordin-like protein 2 (CHRDL2). The experiment in a line: compounds binding chordin-like 2 – biochemical, small-molecule microarray, 635 nm fluorescence, primary screen (AID 1126).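 Also: printed compound slides probed with Chrdl2 protein at 4 µg/mL for 1 h at 4 C; score merges 667 nm emission intensity with signal to noise over three replicate slides.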 To be noted: fluorescence 635 nm, higher = more signal.
For assay [8], the target named is Concanavalin-A (Canavalia ensiformis) (UniProt P02866). Briefly: compounds binding concanavalin A lectin – biochemical, small-molecule microarray, Alexa647 label, 635 nm, artefact control for SMM control protein annotation, primary screen (AID 1127).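 Also: z combines 667 nm emission intensity with signal-to-noise across three replicate slides.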 As to conditions: ConA-A647 binding fluorescence, higher = more signal.
Chain of Concanavalin-A (Canavalia ensiformis) (P02866 whole entry, looked up): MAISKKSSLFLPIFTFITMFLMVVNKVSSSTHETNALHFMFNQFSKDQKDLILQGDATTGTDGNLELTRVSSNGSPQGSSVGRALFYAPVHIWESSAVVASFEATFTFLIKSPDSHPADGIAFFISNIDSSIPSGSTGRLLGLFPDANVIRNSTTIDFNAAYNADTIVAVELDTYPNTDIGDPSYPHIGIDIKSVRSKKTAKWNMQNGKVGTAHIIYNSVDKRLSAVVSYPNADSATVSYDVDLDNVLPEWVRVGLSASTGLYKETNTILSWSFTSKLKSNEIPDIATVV

Chain of Albumin (Bos taurus) (P02769 whole entry, looked up): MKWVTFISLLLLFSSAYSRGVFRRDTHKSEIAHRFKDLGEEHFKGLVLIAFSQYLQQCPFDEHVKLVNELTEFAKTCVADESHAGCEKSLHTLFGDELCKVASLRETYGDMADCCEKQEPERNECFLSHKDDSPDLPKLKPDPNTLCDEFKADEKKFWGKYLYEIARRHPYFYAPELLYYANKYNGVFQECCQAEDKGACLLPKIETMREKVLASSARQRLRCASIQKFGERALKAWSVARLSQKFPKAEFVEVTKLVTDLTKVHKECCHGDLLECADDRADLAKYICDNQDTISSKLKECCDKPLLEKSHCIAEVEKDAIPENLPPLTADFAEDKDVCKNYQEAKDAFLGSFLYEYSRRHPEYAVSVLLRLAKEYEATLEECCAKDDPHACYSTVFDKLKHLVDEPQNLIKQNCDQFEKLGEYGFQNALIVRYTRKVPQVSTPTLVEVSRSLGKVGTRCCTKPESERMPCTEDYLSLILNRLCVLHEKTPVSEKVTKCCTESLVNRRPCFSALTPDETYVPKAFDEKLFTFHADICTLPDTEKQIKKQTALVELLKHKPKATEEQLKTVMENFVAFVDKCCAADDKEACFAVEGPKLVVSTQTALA

`COC(=O)[C@@]1(Cc2ccccc2N=[N+]=[N-])COC(c2ccc(OCCCO)cc2)=N1`: the composite z-score is -0.261 with Albumin (Bos taurus); -0.0546 in assay [2]; -0.112 in assay [3]; 0.573 in assay [4]; 1.99 in [5]; 0.753 in assay [6]. Also, the composite z-score in the assay with Sam68 (KHDRBS1) was 0.994; in [7], -0.473; in assay [8], 1.08. Moreover, the composite Z-score in assay [1] was 1.07 (inactive).

On to `CC(=O)NCCCC[C@@H]1NC(=O)[C@@H]2C[C@H](C(=O)NCCCCCCNC(=O)CS)[C@H](c3ccc(O)cc3)N2C1=O`, for which the composite z-score with Albumin (Bos taurus) is -0.0424; in assay [2], -0.256; in assay [3] it was -0.129; in assay [4] it was 0.597; in assay [5] it was 0.846; in assay [6], 0.386. The composite z-score was 0.464 in the assay with Sam68 (KHDRBS1), -0.573 in assay [7] and 0.647 in assay [8]. In addition, the composite Z-score in assay [1] was -0.202 (inactive).

With `C[C@]1(C(=O)NCc2ccccc2)c2ccccc2C(=O)N(Cc2cc(F)cc(C(F)(F)F)c2)[C@H]1c1ccc(CO)cc1`, the composite z-score was -0.35 in the assay with Albumin (Bos taurus); -0.177 in assay [2]; -0.0971 in [3]; 0.699 in assay [4]; 0.157 in assay [5]; 0.325 in assay [6]. In addition, the values for the composite z-score (with Sam68 (KHDRBS1); in assay [7]; in [8]) were -0.763, -0.786 and -0.871, respectively. Besides, the composite Z-score in assay [1] was -0.146 (inactive).

For `O=C1O[C@H](c2ccccc2)[C@H](c2ccccc2)N2[C@H]1[C@@H](C(=O)N1CCN(c3ncccn3)CC1)[C@]1(C(=O)Nc3ccccc31)[C@H]2c1ccc(OCCO)cc1`, the composite z-score is 0.204 with Albumin (Bos taurus); 0.183 in assay [2]; -0.0986 in assay [3]; 0.301 in assay [4]; 1.75 in assay [5]; 0.151 in [6]. For the same compound, the composite z-score in the assay with Sam68 (KHDRBS1) was found to be 1.3; in assay [7] it was 0.602; in assay [8], 0.536. The composite Z-score in assay [1] was -0.317 (inactive).

Turning to `CCCCC=C[C@@H](NC(=O)c1ccco1)c1ccccc1`, the composite z-score with Albumin (Bos taurus) was 0.844; in assay [2], -0.0947; in [3] it was -0.0419; in assay [4], -0.406; in [5] it was 0.0455; in assay [6], -0.358. Further, the composite z-score in the assay on Sam68 (KHDRBS1) was -0.708; in [7], -0.134; in [8], 1.01. For the same compound, in assay [1], the composite Z-score was -0.474 (inactive).

Turning to `COC(=O)c1ccc(OC)c(/C=C\CC(OC(C)=O)c2ccccc2)c1` (stereo not given), the composite z-score was 0.652 with Albumin (Bos taurus); -0.276 in assay [2]; -0.149 in assay [3]; 0.971 in assay [4]; 0.718 in assay [5]; -0.0984 in [6]. Besides, the results for the composite z-score (in the assay on Sam68 (KHDRBS1); in [7]; in [8]) were -0.215, 1.1 and 1.15, respectively. The composite Z-score in assay [1] is -0.192 (inactive).

For the compound `C=CCNC(=O)[C@@H]1[C@H]2C(=O)O[C@H](c3ccccc3)[C@H](c3ccccc3)N2[C@H](c2ccc(O)cc2)[C@@]12C(=O)N(C(=O)OCCOC)c1ccccc12`, the composite z-score in the assay with Albumin (Bos taurus) was 0.752; in assay [2], -0.0716; in assay [3] it was -0.143; in assay [4], 0.519; in assay [5], 2.23; in [6] it was 0.334. Further, the composite z-score in the assay on Sam68 (KHDRBS1) was 1.28; in assay [7], -0.49; in assay [8], -0.18. In assay [1], the composite Z-score was -0.155 (inactive).

For the compound `COCCOC(=O)N1C(=O)[C@@]2(c3cc(C#CC4(O)CCCCCC4)ccc31)[C@H](C(=O)N1CCCCCCC1)[C@H]1C(=O)O[C@H](c3ccccc3)[C@H](c3ccccc3)N1[C@@H]2c1ccccc1OCCO`, the composite z-score worked out at 0.155 with Albumin (Bos taurus); 0.922 in assay [2]; 0.191 in [3]; 0.452 in assay [4]; 2.83 in assay [5]; 0.542 in assay [6]. Further, the composite z-score in the assay with Sam68 (KHDRBS1) was 1.33; in [7] it was 1.09; in assay [8] it was 0.827. Also, in assay [1], the composite Z-score was 0.176 (inactive).

Take `CC(C)N1C(=O)[C@@]2(c3ccc([N+](=O)[O-])cc3)CC(=O)N(CC34CC5CC(CC(C5)C3)C4)[C@@H]2c2ccc(CO)cc21`: the composite z-score in the assay with Albumin (Bos taurus) was -0.747; in assay [2] it was 0.49; in assay [3], -0.237; in assay [4], -0.531; in assay [5] it was 0.773; in [6], 0.632. The composite z-score was -0.507 in the assay on Sam68 (KHDRBS1), -1.27 in [7] and 0.134 in assay [8]. In addition, in assay [1], the composite Z-score was -0.0775 (inactive).

Take `C=C(COC)/C(=C/C[C@H](OC(=O)c1ccncc1)c1cccc(OCCO)c1)c1cc(C(=O)OC)ccc1OC`: the composite z-score with Albumin (Bos taurus) is 0.374; in assay [2], -0.0006; in assay [3] it was -0.146; in assay [4], 0.697; in assay [5], 0.75; in [6], 0.343. The figures for the composite z-score (with Sam68 (KHDRBS1); in assay [7]; in assay [8]) were 0.908, -0.386 and -0.163, respectively. Also, in assay [1], the composite Z-score was 0.415 (inactive).

With `[N-]=[N+]=Nc1ccccc1[C@@H]1OC(c2ccc(OCCCO)cc2)=N[C@]1(CCS(=O)(=O)c1ccccc1)C(=O)N1CCOCC1`, the composite z-score was found to be 0.815 in the assay with Albumin (Bos taurus); 0.287 in assay [2]; 0.0263 in [3]; 0.618 in assay [4]; 2.89 in [5]; 0.483 in [6]. For the same compound, the composite z-score with Sam68 (KHDRBS1) is 1.29; in assay [7], -0.535; in assay [8], 1.1. Moreover, the composite Z-score in assay [1] is 0.167 (inactive).

Regarding `O=C1c2ccccc2[C@@]2(Cc3ccccc3N(Cc3ccccc3)C2=O)[C@H](c2ccc(CO)cc2)N1C1CCCCC1`, the composite z-score with Albumin (Bos taurus) is -0.841; in assay [2] it was -0.141; in assay [3], -0.14; in assay [4], 0.416; in assay [5], 1.03; in assay [6], 0.432. In addition, the figures for the composite z-score (in the assay on Sam68 (KHDRBS1); in [7]; in [8]) were 0.689, 0.685 and 1.01, respectively. In addition, the composite Z-score in [1] is 0.0066 (inactive).

`C[C@H]1NC(=O)[C@H](Cc2ccccc2)NC(=O)[C@@]23C(=O)N[C@@H](Cc4ccccc4)C2[C@H](C)[C@@]2(C)O[C@H]2C3/C=C/C/C=C\CNC1=O` (stereo not given in full): the composite z-score in the assay with Albumin (Bos taurus) was -1.45; in assay [2] it was -0.15; in assay [3], -0.118; in assay [4] it was -0.0479; in [5], -1.21; in assay [6], 0.0584. For the same compound, the composite z-score in the assay with Sam68 (KHDRBS1) is -1.69; in assay [7], 0.417; in assay [8], -1.44. For the same compound, in assay [1], the composite Z-score was 0.572 (inactive).

For the compound `NCCCCCNC(=O)[C@H]1C[C@H]2C(=O)NCC(=O)N2[C@H]1c1cccc(OCCO)c1`, the composite z-score was 0.0356 with Albumin (Bos taurus); 0.204 in assay [2]; -0.136 in assay [3]; 0.429 in assay [4]; 1.12 in [5]; 0.391 in assay [6]. For the same compound, the composite z-score came to 1.32 with Sam68 (KHDRBS1), 0.636 in assay [7] and 1.16 in [8]. Besides, in assay [1], the composite Z-score was 0.131 (inactive).

Consider `CN1C(=O)C2C(C1=O)C1C=C(CCCO)C2C(c2cccs2)N1C` (stereo not given), for which the composite z-score with Albumin (Bos taurus) is 0.565; in [2], -0.154; in assay [3], -0.231; in assay [4] it was 0.779; in assay [5], 0.138; in assay [6] it was 1.62. Moreover, the composite z-score in the assay with Sam68 (KHDRBS1) is -0.27; in assay [7] it was -0.0999; in assay [8], -0.774. The composite Z-score in [1] is 0.654 (inactive).
